In PubChem BioAssay (EPA / NIEHS):
Active and inactive are the calls of the source. The calls were made as follows: active = hit-call score of the fitted dose curve at least 0.9, where 1 is the maximum; inactive = score below 0.9.

Assays:
[1] = read-out: Tissue plasminogen activator (tPA), PLAT (gene 5327); assay: BSK_BE3C_tPA: BioMAP Diversity Plus: BE3C Assay for Tissue plasminogen activator (tPA) Biomarker Activity (AID 2283041); conditions: primary human bronchial epithelial cells; actives raise or lower the signal;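 as to outcome: tPA level quantified by ELISA one day after compound addition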
Procedure, shortened: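 Gain- or loss-of-signal in tPA, measured by ELISA, derived by bidirectional fitting against DMSO. Cells: human primary bronchial epithelial; read at 24 h after chemical dosing.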

[2] = read-out: Interleukin-8 (IL8), CXCL8 (gene 3576); assay: BSK_CASM3C_IL8: BioMAP Diversity Plus: CASM3C Assay for Interleukin-8 (IL8) Biomarker Activity (AID 2283042); conditions: primary human coronary artery smooth muscle cells; actives raise or lower the signal;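 also: IL-8 protein level quantified by ELISA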
[3] = read-out: Human Leukocyte Antigen - DR isotype (HLADR), HLA-DRA (gene 3122); assay: BSK_CASM3C_HLADR: BioMAP Diversity Plus: CASM3C Assay for Human Leukocyte Antigen - DR isotype (HLADR) Biomarker Activity (AID 2283043); conditions: primary human coronary artery smooth muscle cells; actives raise or lower the signal;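 also: cell-surface HLA-DR protein level quantified by ELISA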
[4] = read-out: Macrophage colony-stimulating factor (MCSF), CSF1 (gene 1435); assay: BSK_CASM3C_MCSF: BioMAP Diversity Plus: CASM3C Assay for Macrophage colony-stimulating factor (MCSF) Biomarker Activity (AID 2283044); conditions: primary human coronary artery smooth muscle cells; actives raise or lower the signal;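 also: M-CSF protein amount quantified by ELISA after 24 h exposure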
[5] = read-out: Low-density lipoprotein receptor (LDLR), LDLR (gene 3949); assay: BSK_CASM3C_LDLR: BioMAP Diversity Plus: CASM3C Assay for Low-density lipoprotein receptor (LDLR) Biomarker Activity (AID 2283045); conditions: primary human coronary artery smooth muscle cells; actives raise or lower the signal;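 also: LDLR protein level on the cell surface quantified by ELISA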
[6] = read-out: Monocyte Chemoattractant Protein-1 (MCP1), CCL2 (gene 6347); assay: BSK_CASM3C_MCP1: BioMAP Diversity Plus: CASM3C Assay for Monocyte Chemoattractant Protein-1 (MCP1) Biomarker Activity (AID 2283046); conditions: primary human coronary artery smooth muscle cells; actives raise or lower the signal;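 also: MCP-1 level quantified by ELISA 24 h after dosing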
[7] = BSK_CASM3C_Proliferation: Cell Proliferation Assessment in the BioMAP Diversity Plus: CASM3C Assay (AID 2283047); conditions: primary human coronary artery smooth muscle cells;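 also: sulforhodamine B total protein stain as relative cell number at 560 nm; sub-confluent cells exposed 48 h before staining; fitted both ways against DMSO so gain or loss of cell number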
[8] = read-out: Monokine induced gamma interferon (MIG), CXCL9 (gene 4283); assay: BSK_CASM3C_MIG: BioMAP Diversity Plus: CASM3C Assay for Monokine induced gamma interferon (MIG) Biomarker Activity (AID 2283048); conditions: primary human coronary artery smooth muscle cells; actives raise or lower the signal;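 also: MIG protein level measured by ELISA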
[9] = read-out: serum amyloid A (SAA), SAA1 (gene 6288); assay: BSK_CASM3C_SAA: BioMAP Diversity Plus: CASM3C Assay for serum amyloid A (SAA) Biomarker Activity (AID 2283049); conditions: primary human coronary artery smooth muscle cells; actives raise or lower the signal;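 also: SAA protein level quantified by ELISA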
[10] = BSK_CASM3C_SRB: Viability Assessment in the BioMAP Diversity Plus: CASM3C Assay (AID 2283050); conditions: primary human coronary artery smooth muscle cells;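 also: total protein by SRB staining as cytotoxicity measure in parallel cultures; cells exposed to compound for 24 h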

Structure (SMILES)	outcome [1]	outcome [2]	outcome [3]	outcome [4]	outcome [5]	outcome [6]	outcome [7]	outcome [8]	outcome [9]	outcome [10]	AC50 [3]	AC50 [1]	AC50 [2]	AC50 [4]	AC50 [6]	AC50 [7]	AC50 [8]	AC50 [9]	AC50 [10]
CCOP(=O)(OCC)Oc1nc(Cl)c(Cl)cc1Cl	inactive	inactive	inactive	inactive	inactive	inactive	inactive	inactive	inactive	inactive	–	–	–	–	–	–	–	–	–
CCOc1nc(C(Cl)(Cl)Cl)ns1	inactive	inactive	inactive	inactive	inactive	inactive	inactive	inactive	inactive	inactive	–	–	–	–	–	–	–	–	–
CCN(CC)c1nc(C)cc(OP(=S)(OC)OC)n1	inactive	inactive	–	inactive	inactive	inactive	inactive	inactive	inactive	inactive	11.8 µM (active)	–	–	–	–	–	–	–	–
O=C1C2CC=CCC2C(=O)N1SC(Cl)(Cl)Cl (stereo not given)	–	–	–	–	inactive	–	–	–	–	–	13.4 µM (active)	11.4 µM (active)	31.7 µM (active)	28.9 µM (active)	31.7 µM (active)	7.03 µM (active)	34.9 µM (active)	35 µM (active)	29.5 µM (active)
N#Cc1c(Cl)cccc1Cl	inactive	inactive	inactive	inactive	inactive	inactive	inactive	inactive	inactive	inactive	–	–	–	–	–	–	–	–	–
COc1cc(OC)nc(NC(=O)NS(=O)(=O)c2ncccc2OCC(F)(F)F)n1	inactive	inactive	inactive	inactive	inactive	inactive	inactive	inactive	inactive	inactive	–	–	–	–	–	–	–	–	–
COC(=O)c1c(C(F)F)nc(C(F)(F)F)c(C2=NCCS2)c1CC(C)C	inactive	inactive	inactive	inactive	inactive	inactive	inactive	inactive	inactive	inactive	–	–	–	–	–	–	–	–	–
Cc1ccc(N=CN(C)C=Nc2ccc(C)cc2C)c(C)c1	inactive	inactive	inactive	–	inactive	inactive	–	inactive	–	–	–	–	–	29.6 µM (active)	–	30.4 µM (active)	–	28.7 µM (active)	28.5 µM (active)
COCC(=O)N(c1c(C)cccc1C)C(C)C(=O)OC (stereo not given)	inactive	inactive	inactive	inactive	inactive	inactive	inactive	inactive	inactive	inactive	–	–	–	–	–	–	–	–	–
O=c1n(Cl)c(=O)n(Cl)c(=O)n1Cl	inactive	inactive	inactive	inactive	inactive	inactive	inactive	inactive	inactive	inactive	–	–	–	–	–	–	–	–	–
COC(=O)N(C(=O)N1CO[C@@]2(C(=O)OC)Cc3cc(Cl)ccc3C2=N1)c1ccc(OC(F)(F)F)cc1	inactive	inactive	inactive	inactive	inactive	inactive	–	inactive	inactive	inactive	–	–	–	–	–	12.4 µM (active)	–	–	–
Clc1cccc(C(Cl)(Cl)Cl)n1	inactive	inactive	inactive	inactive	inactive	inactive	inactive	inactive	inactive	inactive	–	–	–	–	–	–	–	–	–
CC(C)N1C(=O)N(c2ccccc2)CSC1=NC(C)(C)C	inactive	inactive	inactive	inactive	inactive	inactive	–	inactive	inactive	inactive	–	–	–	–	–	30 µM (active)	–	–	–
CCCN(CC)CC1COC2(CCC(C(C)(C)C)CC2)O1 (stereo not given)	inactive	inactive	inactive	inactive	inactive	inactive	–	inactive	inactive	inactive	–	–	–	–	–	7.08 µM (active)	–	–	–
N#Cc1c[nH]cc1-c1cccc2c1OC(F)(F)O2	inactive	inactive	inactive	inactive	inactive	inactive	–	inactive	inactive	inactive	–	–	–	–	–	20 µM (active)	–	–	–
CNC(=O)N(C)c1nnc(C(C)(C)C)s1	inactive	inactive	inactive	inactive	inactive	inactive	inactive	inactive	inactive	inactive	–	–	–	–	–	–	–	–	–
N#CN=C1SCCN1Cc1ccc(Cl)nc1	inactive	inactive	inactive	inactive	inactive	inactive	inactive	inactive	inactive	inactive	–	–	–	–	–	–	–	–	–
CC(C)Oc1cccc(NC(=O)c2ccccc2C(F)(F)F)c1	inactive	inactive	inactive	inactive	inactive	inactive	inactive	inactive	inactive	inactive	–	–	–	–	–	–	–	–	–
CC1(C)CON(Cc2ccccc2Cl)C1=O	inactive	inactive	inactive	inactive	inactive	inactive	inactive	inactive	inactive	inactive	–	–	–	–	–	–	–	–	–
CC(C)NC(=O)N1CC(=O)N(c2cc(Cl)cc(Cl)c2)C1=O	inactive	inactive	inactive	inactive	inactive	inactive	inactive	inactive	inactive	inactive	–	–	–	–	–	–	–	–	–
C=CCOC(=O)C(C)(C)OC(=O)c1cc(-n2c(=O)cc(C(F)(F)F)n(C)c2=O)ccc1Cl	inactive	inactive	inactive	inactive	inactive	–	inactive	inactive	–	inactive	–	–	–	–	12.9 µM (active)	–	–	0.859 µM (active)	–
